# Laboratory results from PubChem BioAssay (Tox21).
# Unmarked numbers belong to inactive results. The source made the active and inactive calls. The call rests on the fitted dose curve.
# Molecular target: Acetylcholinesterase (Homo sapiens) (UniProt P22303)
# Test: Acetylcholinesterase (AChE) small molecule antagonists: enzyme-based qHTS assay with human liver microsomes (AID 1347399); further: nearly all actives have a fitted effect of over 60% in size
# Conditions: Potency: qHTS inhibition; outcome: qHTS inhibition; series mostly up to 115 µM; activity change, negative = inhibition: at the top concentration
# In short: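 Recombinant human AChE (50 mU/mL in the enzyme mix) and human liver microsomes (0.25 mg/mL final) were preincubated with compound and NADPH (0.25 mg/mL final) for 30 min at 37 C. Acetylthiocholine/DTNB was then added; thiocholine was read colorimetrically after 10 min at room temperature.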
# On the % scale 0 is the no-effect control and ±100 the full control effect.
# Sequence of Acetylcholinesterase (Homo sapiens) (P22303 whole entry, looked up): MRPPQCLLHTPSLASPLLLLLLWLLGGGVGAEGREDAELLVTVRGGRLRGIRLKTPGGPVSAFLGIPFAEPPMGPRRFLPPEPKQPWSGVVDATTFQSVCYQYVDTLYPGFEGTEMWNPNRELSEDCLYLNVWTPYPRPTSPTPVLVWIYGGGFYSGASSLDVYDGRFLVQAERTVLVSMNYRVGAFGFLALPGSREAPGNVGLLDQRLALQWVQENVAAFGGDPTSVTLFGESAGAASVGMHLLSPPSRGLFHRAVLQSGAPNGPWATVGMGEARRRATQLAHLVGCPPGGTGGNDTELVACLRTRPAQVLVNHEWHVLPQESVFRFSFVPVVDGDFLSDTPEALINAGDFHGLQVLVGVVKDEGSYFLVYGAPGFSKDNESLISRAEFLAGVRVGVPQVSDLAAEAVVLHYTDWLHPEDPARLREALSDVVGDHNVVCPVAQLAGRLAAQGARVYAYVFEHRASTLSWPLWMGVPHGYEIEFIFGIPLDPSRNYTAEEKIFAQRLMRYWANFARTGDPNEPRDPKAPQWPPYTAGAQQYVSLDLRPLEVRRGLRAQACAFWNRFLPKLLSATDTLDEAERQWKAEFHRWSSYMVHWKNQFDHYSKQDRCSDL
Compound,"activity change, negative = inhibition",Potency
CCN(CC)CC(=O)Oc1ccc(NC(C)=O)cc1,-5.02% [at 53 µM],
CC(C)(C)OC(=O)c1cccc(N)c1,-1.29%,
Cc1c(C)c2c(c(C)c1OC(=O)c1cccnc1)CC[C@@](C)(CCC[C@H](C)CCC[C@H](C)CCCC(C)C)O2,0.397% [at 53 µM],
O=C1C=CC(=O)N1c1ccccc1,-17.7%,
O=C1OC(=O)c2cccc3cccc1c23,-0.507%,
O=S(O)O,-0.486% [at 23.6 µM],
CN(C)c1ccc(C(=C2C=CC(=[N+](C)C)C=C2)c2ccc(N(C)C)cc2)cc1,,inactive
CCCC(CC)c1ccccc1 (stereo not given),-0.601%,
Cc1oc(-c2ccccc2)nc1CCOc1cccc2c1ccn2CCC(=O)O,5.23%,
CC(C)CC(=O)CC(C)C,,inactive
Nc1cc(Cl)c([N+](=O)[O-])cc1O,12.3%,
O=C(O)CCCCCCC(=O)O,-2.37%,
CC(=O)Nc1ccc(C)cc1C,0.0764%,
CCc1cccc2c(CCO)c[nH]c12,1.77% [at 53 µM],
OCC(O)CS (stereo not given),,inactive
O=C(O)c1ccccc1,,inactive
N#CCCN(CCO)CCO,1.1%,
NC(=O)NS(=O)(=O)c1ccc(N)cc1,3.53% [at 53 µM],
COc1c(Cl)c(Cl)c(Cl)c(Cl)c1Cl,,inactive
NC(=O)NC1NC(=O)NC1=O (stereo not given),,inactive

Compound,"activity change, negative = inhibition",Potency
Cc1cc(C)cc(N)c1,-0.0142%,
CC(=O)Nc1c(I)c(NC(C)=O)c(I)c(C(=O)O)c1I,,inactive
c1ccc2cc3ccccc3cc2c1,,inactive
Nc1ncnc(Nc2ccccc2)n1,-0.674% [at 53 µM],
Cc1cccnc1,,inactive
CC(C)(C)NC(N)=O,0.162%,
C[N+](C)(C)CCOC(=O)CCC(=O)OCC[N+](C)(C)C,-0.359% [at 53 µM],
CCCCC/C(C=O)=C\c1ccccc1,,inactive
C=C(C)C(=O)OCC1CCCO1 (stereo not given),3.89%,
CCCCOCCOCCOCCOCCO,0.0015%,
C/C(CC(C)C)=N\O,1.43%,
CC(C)(O)C(=O)c1ccccc1,2.83%,
CC/C=C\CCOC(C)OCC (stereo not given),1.39% [at 53 µM],
CCCCCC(=O)OCC,-1.38%,
CNC(=S)NN,-3.05%,
CN1C(C)(C)CC(O)CC1(C)C,0%,
C=CCc1ccc(O)c(OC)c1,,inactive
CCCCCCCCCOCC1CO1 (stereo not given),0.341%,
CO[C@H]1C=CO[C@@]2(C)Oc3c(C)c(O)c4c(O)c(c(/C=N/N5CCN(C)CC5)c(O)c4c3C2=O)NC(=O)/C(C)=C\C=C[C@H](C)[C@H](O)[C@@H](C)[C@@H](O)[C@@H](C)[C@H](OC(C)=O)[C@@H]1C,,inactive
C/C(=N\O)c1ccc(OCC(=O)N2CCCCC2)cc1,-0.672% [at 53 µM],
